Measurements as given in PubChem BioAssay AID1159580 (chemical genetic matrix, 2015).
The whole screen tested about 5,500 compounds, of which about 2,000 (36%) were called active. About 18% were inconclusive and are not listed. Cut-off read from the data, not from the text of the source: active = normalized growth mostly below about 0.91 (no sharp cut-off); inconclusive = no clear call, values can overlap the other calls; inactive = mostly above about 0.92. The list shows a part of the results.

Assay: chemical genetic growth profiling, strain panel (AID 1159580);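 note: tested at 20 µM; growth read once vehicle control cultures reached saturation at 30 °C; 1 = growth at the plate median or of vehicle wells; lower values mean less growth of the strain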
Settings: S. cerevisiae deletion strains, growth OD
[1] = locus YAR019C, strain CDC15, stronger effect = lower value
[2] = locus YBL105C, strain PKC1, stronger effect = lower value
[3] = locus YBR135W, strain CKS1, stronger effect = lower value
[4] = locus YBR136W, strain MEC1, stronger effect = lower value
[5] = locus YBR160W, strain CDC28, stronger effect = lower value
[6] = locus YDL017W, strain CDC7, stronger effect = lower value
[7] = locus YDL028C, strain MPS1, stronger effect = lower value
[8] = locus YDL101C, strain DUN1, stronger effect = lower value
[9] = locus YDL108W, strain KIN28, stronger effect = lower value
[10] = locus YDL132W, strain cdc53, stronger effect = lower value
[11] = locus YDL214C, strain PRR2, stronger effect = lower value
[12] = locus YDR052C, strain DBF4, stronger effect = lower value
[13] = locus YDR054C, strain cdc34, stronger effect = lower value
[14] = locus YDR226W, strain ADK1, stronger effect = lower value
[15] = locus YDR477W, strain SNF1, stronger effect = lower value
[16] = locus YER123W, strain YCK3, stronger effect = lower value
[17] = locus YER133W, strain GLC7, stronger effect = lower value
[18] = locus YFL009W, strain cdc4, stronger effect = lower value
[19] = locus YFL029C, strain CAK1, stronger effect = lower value
[20] = locus YFR003C, strain YPI1, stronger effect = lower value
[21] = locus YFR019W, strain FAB1, stronger effect = lower value
[22] = locus YFR028C, strain CDC14, stronger effect = lower value
[23] = locus YGR040W, strain KSS1, stronger effect = lower value
[24] = locus YGR052W, strain FMP48, stronger effect = lower value
[25] = locus YGR092W, strain DBF2, stronger effect = lower value
[26] = locus YHR030C, strain SLT2, stronger effect = lower value
[27] = locus YHR079C, strain IRE1, stronger effect = lower value
[28] = locus YHR082C, strain KSP1, stronger effect = lower value
[29] = locus YHR205W, strain SCH9, stronger effect = lower value
[30] = locus YIL147C, strain SLN1, stronger effect = lower value
[31] = locus YJL095W, strain BCK1, stronger effect = lower value
[32] = locus YJL128C, strain PBS2, stronger effect = lower value
[33] = locus YJL157C, strain FAR1, stronger effect = lower value
[34] = locus YJR016C, strain ILV3, stronger effect = lower value
[35] = locus YJR066W, strain TOR1 (second series), stronger effect = lower value
[36] = locus YJR066W, strain TOR1, stronger effect = lower value
[37] = locus YKL048C, strain ELM1, stronger effect = lower value
[38] = locus YKL067W, strain YNK1, stronger effect = lower value
[39] = locus YKL101W, strain HSL1, stronger effect = lower value
[40] = locus YKL193C, strain SDS22, stronger effect = lower value
[41] = locus YKL203C, strain TOR2, stronger effect = lower value
[42] = locus YLR113W, strain HOG1, stronger effect = lower value
[43] = locus YLR133W, strain CKI1, stronger effect = lower value
[44] = locus YLR403W, strain SFP1, stronger effect = lower value
[45] = locus YML070W, strain DAK1, stronger effect = lower value
[46] = locus YMR001C, strain CDC5, stronger effect = lower value
[47] = locus YMR205C, strain PFK2 (second series), stronger effect = lower value
[48] = locus YMR277W, strain FCP1, stronger effect = lower value
[49] = locus YNL006W, strain LST8, stronger effect = lower value
[50] = locus YNL020C, strain ARK1, stronger effect = lower value
[51] = locus YNL161W, strain CBK1, stronger effect = lower value
[52] = locus YNL183C, strain NPR1, stronger effect = lower value
[53] = locus YNL207W, strain RIO2, stronger effect = lower value
[54] = locus YNL222W, strain SSU72, stronger effect = lower value
[55] = locus YNL307C, strain MCK1 (second series), stronger effect = lower value
[56] = locus YOL078W, strain AVO1, stronger effect = lower value
[57] = locus YOL136C, strain PFK27, stronger effect = lower value
[58] = locus YOR061W, strain CKA2, stronger effect = lower value
[59] = locus YOR119C, strain RIO1, stronger effect = lower value
[60] = locus YOR231W, strain MKK1, stronger effect = lower value
[61] = locus YOR329C, strain SCD5, stronger effect = lower value
[62] = locus YPL031C, strain PHO85, stronger effect = lower value
[63] = locus YPL153C, strain RAD53, stronger effect = lower value
[64] = locus YPL204W, strain HRR25, stronger effect = lower value
[65] = locus YPL209C, strain IPL1, stronger effect = lower value
[66] = locus YPL256C, strain CLN2, stronger effect = lower value
[67] = locus YPR025C, strain CCL1, stronger effect = lower value
[68] = locus YPR106W, strain ISR1, stronger effect = lower value
[69] = locus YPR111W, strain DBF20, stronger effect = lower value
[70] = strain NNK1, stronger effect = lower value
[71] = strain TSCII, stronger effect = lower value

Measured: normalized growth

CCOC(=O)C(O)(c1ccc(NC(=O)c2ccc(Cl)c(Cl)c2)cc1)C(F)(F)F (configuration not stated)
inactive: [1] 0.998 | [2] 0.988 | [3] 1 | [4] 0.989 | [5] 0.996 | [6] 0.997 | [7] 0.993 | [8] 0.994 | [9] 0.997 | [10] 0.997 | [11] 0.874 | [12] 0.996 | [13] 0.991 | [14] 0.992 | [15] 0.92 | [16] 0.859 | [17] 0.926 | [18] 0.99 | [19] 0.992 | [20] 0.999 | [21] 0.933 | [22] 1 | [23] 0.915 | [24] 0.979 | [25] 0.892 | [26] 0.962 | [27] 0.953 | [28] 0.967 | [29] 0.928 | [30] 0.986 | [31] 1.01 | [32] 0.946 | [33] 0.913 | [34] 0.988 | [35] 0.914 | [36] 0.994 | [37] 0.953 | [38] 0.935 | [39] 0.901 | [40] 1 | [41] 0.994 | [42] 0.977 | [43] 0.939 | [44] 0.94 | [45] 0.886 | [46] 0.997 | [47] 0.941 | [48] 1 | [49] 0.986 | [50] 0.919 | [51] 0.99 | [52] 1.02 | [53] 0.992 | [54] 0.994 | [55] 0.91 | [56] 1 | [57] 0.895 | [58] 0.911 | [59] 0.957 | [60] 0.977 | [61] 1 | [62] 0.896 | [63] 0.912 | [64] 0.922 | [65] 0.996 | [66] 0.976 | [67] 1 | [68] 0.988 | [69] 0.986 | [70] 0.987 | [71] 0.993

COc1ccccc1NC(=S)NCCc1ccc(OC)c(OC)c1
inactive: locus YAL013W, strain DEP1, stronger effect = lower value 0.997 | locus YBR229C, strain ROT2, stronger effect = lower value 1 | [8] 1.05 | locus YDR150W, strain NUM1, stronger effect = lower value 1.02 | locus YEL061C, strain CIN8, stronger effect = lower value 0.998 | locus YGR078C, strain PAC10, stronger effect = lower value 0.998 | [26] 0.979 | locus YHR087W, strain rtc3, stronger effect = lower value 1.02 | locus YJR043C, strain POL32, stronger effect = lower value 0.982 | locus YJR075W, strain HOC1, stronger effect = lower value 0.991 | locus YLR039C, strain RIC1, stronger effect = lower value 0.91 | locus YLR058C, strain SHM2 (second series), stronger effect = lower value 0.99 | locus YLR085C, strain ARP6, stronger effect = lower value 0.942 | locus YLR262C, strain YPT6, stronger effect = lower value 0.954 | locus YML094W, strain GIM5, stronger effect = lower value 1.1 | locus YMR219W, strain ESC1, stronger effect = lower value 0.999 | locus YMR263W, strain SAP30, stronger effect = lower value 0.989 | locus YNL153C, strain GIM3, stronger effect = lower value 1.02 | locus YNL298W, strain CLA4 (second series), stronger effect = lower value 0.952 | locus YNL322C, strain KRE1, stronger effect = lower value 0.997 | locus YNR030W, strain Alg12, stronger effect = lower value 1.02 | locus YPL055C, strain LGE1, stronger effect = lower value 1.03 | locus YPL241C, strain CIN2, stronger effect = lower value 0.927 | locus YPR135W, strain CTF4, stronger effect = lower value 1.04

S=C(NCCc1csc2ccccc12)Nc1ccc(Cl)cc1
inactive: [1] 0.923 | [2] 0.945 | [3] 0.945 | [4] 0.944 | [5] 0.956 | [6] 0.952 | [7] 0.942 | [8] 0.962 | [9] 0.95 | [10] 0.944 | [11] 0.797 | [12] 0.96 | [13] 0.931 | [14] 0.951 | [15] 0.815 | [16] 0.719 | [17] 0.816 | [18] 0.944 | [19] 0.9 | [20] 0.953 | [21] 0.934 | [22] 0.945 | [23] 0.819 | [24] 0.795 | [25] 0.735 | [27] 0.786 | [28] 0.721 | [30] 0.938 | [31] 0.677 | [32] 0.872 | [33] 0.863 | [34] 0.945 | [35] 0.759 | [36] 0.727 | [37] 0.914 | [38] 0.828 | [39] 0.787 | [40] 0.943 | [41] 0.886 | [43] 0.797 | [44] 0.752 | [45] 0.808 | [46] 0.946 | [47] 0.84 | [48] 0.941 | [49] 0.96 | [50] 0.795 | [51] 0.952 | [52] 0.754 | [53] 0.937 | [54] 0.952 | [55] 0.729 | [56] 0.945 | [57] 0.8 | [58] 0.811 | [59] 0.867 | [60] 0.789 | [61] 0.952 | [62] 0.768 | [63] 0.775 | [64] 0.809 | [65] 0.946 | [67] 0.945 | [68] 0.936 | [69] 0.917 | [70] 0.914 | [71] 0.922
active: [26] 0.5 | [29] 0.566 | [42] 0.536 | [66] 0.667

S=C(NCc1cccs1)Nc1cc(Cl)cc(Cl)c1
inactive: [1] 0.942 | [2] 0.947 | [3] 0.936 | [4] 0.945 | [5] 0.944 | [6] 0.955 | [7] 0.944 | [8] 0.979 | [9] 0.947 | [10] 0.962 | [11] 0.912 | [12] 0.96 | [13] 0.967 | [14] 0.955 | [15] 0.894 | [16] 0.848 | [17] 0.867 | [18] 0.928 | [19] 0.936 | [20] 0.948 | [21] 0.95 | [22] 0.959 | [23] 0.891 | [24] 0.964 | [25] 0.739 | [26] 0.988 | [27] 0.961 | [28] 0.901 | [29] 0.946 | [30] 0.949 | [31] 0.958 | [32] 0.892 | [33] 0.879 | [34] 0.948 | [35] 0.874 | [36] 0.917 | [37] 0.953 | [38] 0.902 | [39] 0.923 | [40] 0.937 | [41] 0.944 | [42] 0.912 | [43] 0.931 | [44] 0.898 | [45] 0.883 | [46] 0.941 | [47] 0.918 | [48] 0.934 | [49] 0.944 | [50] 0.906 | [51] 0.946 | [52] 0.928 | [53] 0.928 | [54] 0.93 | [55] 0.935 | [56] 0.934 | [57] 0.897 | [58] 0.872 | [59] 0.936 | [60] 1.01 | [61] 0.949 | [62] 0.865 | [63] 0.862 | [64] 0.878 | [65] 0.942 | [66] 0.961 | [67] 0.949 | [68] 0.948 | [69] 0.952 | [70] 0.959 | [71] 0.936
